# Experimental data published in PubChem BioAssay AID463173 (ICCB-Longwood Screening Facility, Harvard Medical School, 2010).
# The whole screen tested about 52,000 compounds, of which about 4,300 (8.3%) were called active. This excerpt belongs to a sample that is enriched for actives. A number with no mark means an inactive call. Rule as the data show it: active = survival mostly below about 52% (no sharp cut-off); inactive = mostly above about 56%.
# Test system: DeltatarO mutant
# Experiment: growth inhibition of S. aureus wild type versus tarO mutant, primary screen, teichoic acid synthesis inhibitors, RN4220, OD600 (AID 463173)
# Conditions: OD600, 18 h, active compounds read low, screened at 18.75 µg/mL (by protocol)
row,SMILES,survival
1,CC(CCc1ccccc1)NC(=O)Cn1ncc2c3ccccc3n(Cc3ccccc3F)c2c1=O (stereo not drawn),92%
2,COC(=O)c1ccc(NC(=O)C2(S(=O)(=O)c3ccc(C)cc3)CC2)cc1,134%
3,Cc1ccccc1Nc1c(-c2cccs2)nc2cccc(C)n12,63%
4,CCOC(=O)c1c(NC(=O)c2cc(-c3ccc(Cl)cc3)on2)sc2c1CCCC2,68%
5,Cc1ccc(Cl)cc1NC(=O)c1cc(S(=O)(=O)N2CCCCCC2)cn1C,71%
6,CCOC(=O)c1cc(S(=O)(=O)N2CCN(c3ccc(C(C)=O)cc3)CC2)[nH]n1,126%
7,COc1ccc(-c2nc3ccccc3o2)cc1NC(=O)c1ccc(-c2cccc(Cl)c2C)o1,58%
8,Clc1cccc(N2CCN(c3ncnc4c3nc3n4CCCC3)CC2)c1,114%
9,Cc1cccc(OCc2nnc(SCC(=O)N3c4ccccc4CCc4ccccc43)o2)c1,99%
10,COc1cc2c(=O)n(Cc3ccccc3Cl)c(=O)n(CC(=O)Nc3ccc(C)c(C)c3)c2cc1OC,83%
11,COc1cccc(C(C(=O)NCc2ccco2)N(C(=O)Cn2nnc3ccccc32)C2CC2)c1OC (stereo not drawn),107%
12,CNCC(O)COc1ccccc1 (stereo not drawn),94%
13,CCC(=O)N1CCc2cc(Br)cc(S(=O)(=O)NCCc3cccc(C)c3)c21,102%
14,CCc1cccc(C)c1NC(=O)CN(C)S(=O)(=O)c1cccc2nsnc12,89%
15,Clc1ccccc1CN1CCN(Cc2ccco2)CC1,86%
16,Cc1ccc(NC(=O)c2cc(C)nc3c2c(C)nn3-c2cccc(Cl)c2C)c(C)c1,-5% (active)
17,O=C(C1CCN(S(=O)(=O)c2ccc(Br)s2)CC1)N1CCN(c2ccc(F)cc2)CC1,87%
18,CCc1cccc(NC(=O)CCS(=O)(=O)c2cc(Br)cc3c2N(C(C)=O)CC3)c1,144%
19,CCOC(=O)c1c(C)[nH]c(C)c1S(=O)(=O)N1CCCC(C(=O)Nc2ccc(C)c(N(C)C)c2)C1 (stereo not drawn),88%
20,CC(=O)Nc1ccc(-n2c(CCC(=O)O)ccc2-c2ccc(C)cc2)cc1,56%
21,CCOc1ccc(-c2cn3c(n2)sc2cc(C(=O)NCCCN4CCCCCC4)ccc23)cc1,-2% (active)
22,CCc1ccccc1N1C(=O)CC(N2CCc3ccccc32)C1=O (stereo not drawn),102%

row,SMILES,survival
1,Cn1c(=O)[nH]c2cc(-c3noc(-c4cccc(Cl)c4)n3)ccc21,87%
2,O=S(=O)(c1ccc(F)cc1)N1CCCCC1,86%
3,COc1ccc(N(Cc2cccs2)C(=O)COc2cccc(C)c2C)cc1,17% (active)
4,Cc1cccc(NC(=O)c2oc3ccccc3c2NC(=O)c2cc(=O)c3ccc(C)cc3o2)c1,28% (active)
5,COc1ccc(NCc2cccn2-c2nnc(N3CCC(C)CC3)s2)c(OC)c1,73%
6,COc1ccccc1N1CCN(C(=O)CSc2n[nH]c(-c3ccccc3)n2)CC1,88%
7,N#Cc1c(N)nc(SCc2ccccc2)c(C#N)c1-c1cccs1,49%
8,Cc1ccc(C)c(NC(=O)Cn2c(=O)n(Cc3ccc4c(c3)OCO4)c(=O)c3ccc(C(=O)NC4CCCCC4)cc32)c1,88%
9,COc1cccc2sc(N3CCN(C(=O)CCS(=O)(=O)c4ccc(F)cc4)CC3)nc12,66%
10,COc1cccc(NC(=O)C(=O)NCC(c2cccnc2)N2CCN(c3ccccc3)CC2)c1 (stereo not drawn),97%
11,COc1ccccc1NC(=O)N1CCN(Cc2nc3ccc(C)cc3o2)CC1,84%
12,N#Cc1nc2c(nc1C#N)-c1ccccc1C2=O,19% (active)
13,CN(Cc1ccccc1)S(=O)(=O)c1nnc(NC(=O)c2ccccc2)s1,26% (active)
14,CCN(CC)c1ccc(NC(=O)CCS(=O)(=O)c2cccc3nsnc23)c(C)c1,44% (active)
15,Cc1ccc(C)c(-n2c(CCC(=O)O)ccc2-c2ccc(Cl)cc2)c1,75%
16,Cc1cccc(N2CCN(C(c3nnnn3C3CCCC3)C(C)C)CC2)c1C (stereo not drawn),79%
17,CCN(Cc1ccccc1)C(=O)Cn1c(=O)n(-c2ccc(C)c(C)c2)c(=O)c2c(C)c(C)sc21,84%
18,O=C(NC1CCCCC1)c1ccc2c(c1)sc1nc(-c3ccc(F)cc3)cn12,62%
19,Cc1ccc(CCNC(=O)Cn2nc(C)c3c(C)n(-c4ccc(C)cc4)nc3c2=O)cc1,79%
20,CCc1c(C)nc2cc(-c3ccccc3)[nH]n2c1=O,73%
21,Cc1cc(Nc2ccc(Br)cc2)nc(C)n1,51%
22,Cc1ccc2nc(-c3ccccn3)c(Nc3ccccc3C)n2c1,15%

row,SMILES,survival
1,COc1cccc(-c2nc(CS(=O)CC(=O)N3CCN(c4cccc(C(F)(F)F)c4)CC3)c(C)o2)c1 (stereo not drawn),0% (active)
2,Cc1ccc(N(C)S(=O)(=O)c2nnc(NC(=O)c3ccco3)s2)cc1,57%
3,Cc1ccc(Cn2nnc3c(=O)[nH]c(C4CCN(S(=O)(=O)/C=C/c5ccccc5)CC4)nc32)cc1,89%
4,Cc1ccc2nc(-c3ccc(Cl)cc3)cc(C(=O)OCC(=O)c3ccccc3)c2c1,58%
5,COC(=O)c1ccc(NC(=O)CSc2nc3cc4ccccc4cc3[nH]2)cc1,65%
6,COc1ccc(C2CC(=O)c3c([nH]c(C(=O)OCCOc4ccccc4)c3C)C2)cc1OC (stereo not drawn),99%
7,CCN1CCN(CCCNC(=O)c2ccc3nc(Cc4ccccc4)oc3c2)CC1,105%
8,CC(=O)Nc1c(C)nn(-c2ccccc2)c1N1CCC(C(=O)Nc2cc(F)ccc2F)CC1,79%
9,O=C(Nc1cccc2cccnc12)c1ccc(-c2cccc(Cl)c2)o1,3% (active)
10,Oc1c(C(c2ccc(Cl)cc2)N2CCC3(CC2)OCCO3)sc2nc(-c3ccco3)nn12 (stereo not drawn),32% (active)
11,Cc1ccc(-c2cc(C(=O)NCc3cnn(C)c3C)c3ccccc3n2)cc1C,49% (active)
12,CCCn1c(CCC(=O)Nc2cc(OC)cc(OC)c2)nc2cccnc21,78%
13,CCN1C(=O)C2C(c3ccc(F)cc3)NC(CCSC)(C(=O)OC)C2C1=O (stereo not drawn),54%
14,CC1=C(C(=O)OC2CCCC2)C(c2ccccc2Cl)CC(=O)N1 (stereo not drawn),70%
15,Cc1c(C)n(Cc2ccccc2)c2ccc(C(=O)NCCc3ccccc3Cl)cc12,84%
16,CC(C)(C)C(=O)NCC(c1ccc2c(c1)OCO2)N1CCOCC1 (stereo not drawn),0% (active)
17,CCOc1ccccc1C(=O)N1CCN(CCc2ccccn2)CC1,67% (active)
18,O=C(CN1CCC(n2nnc3cc(C(F)(F)F)ccc32)CC1)Nc1ccc(N2CCCC2)cc1,86%
19,CCCCCn1c(CCCNC(=O)c2ccccc2OC)nc2ccccc21,53%
20,COc1cccc(C(=O)N2c3nc(-c4ccco4)nn3C3(CCCCC3)[C@@H]3CCCC[C@@H]32)c1,95%
21,CNC(=O)c1c(NC(=O)/C=C/c2ccccc2)sc2c1CCC2,87%
22,CCCCN(C)c1nc2c(S(=O)(=O)c3ccc(CC)cc3)nnn2c2ccc(Cl)cc12,76%

row,SMILES,survival
1,CN1/C(=C\C(=O)Nc2cccnc2)c2ccccc2CC1(C)C,65%
2,Cc1nc2c(c(C)nn2-c2ccccc2)c(C)c1CCC(=O)NCc1ccccc1,70%
3,Cc1ccc(NC(=O)CN2C(=O)c3ccccc3Sc3ccc(C(=O)N4CCCC4)cc32)cc1,76%
4,Cc1cccc(NC(=O)c2oc3ccc(S(=O)(=O)N4CCCCC4)cc3c2C)c1C,71%
5,Cc1ccc(Cn2cc(C(=O)c3ccc(C)cc3)c(=O)c3ccc(C)nc32)cc1,24% (active)
6,COc1cccc(CNC(=O)Cn2c(C)c3cnn(-c4ccccc4)c(=O)c3c2C)c1,94%
7,O=C(Nc1sc2c(c1C(=O)NCc1ccco1)CCCC2)c1cc(=O)c2ccccc2o1,43% (active)
8,O=C(CSc1nc2c([nH]c3ccccc32)c(=O)n1-c1ccc(F)cc1)NCc1ccco1,81%
9,CCOC(=O)c1ccc(NC2=CC(c3ccc(F)cc3)N(c3ccc(C(=O)OCC)cc3)C2=O)cc1 (stereo not drawn),66%
10,COc1ccccc1N1CCN(C(CNC(=O)C(=O)NCCN(C)C)c2cccnc2)CC1 (stereo not drawn),69%
11,COC(=O)c1ccccc1NC(=O)CN(c1ccc(Cl)cc1)S(=O)(=O)c1ccc(OC)cc1,72%
12,O=C(CSCc1ccc(F)cc1)N1CCc2c([nH]c3ccccc23)C1c1ccccc1 (stereo not drawn),101%
13,COC(=O)Nc1c(-c2ccccc2)nc2ccc(C)cn12,74%
14,Cn1c(=O)n(C)c2cc(S(=O)(=O)Nc3ccccc3C(=O)O)ccc21,105%
15,CCOc1ccc(N(CC(=O)Nc2ccc3c(c2)OCO3)S(=O)(=O)c2ccccc2)cc1,87%
16,COc1ccc(NC(=O)C(Cc2ccccc2)NS(=O)(=O)c2ccc3c(c2)CCN3C(C)=O)cc1 (stereo not drawn),72%
17,CCCC(=O)N1CCCC(c2nc(-c3cccs3)no2)C1 (stereo not drawn),107%
18,O=C(C1CCN(c2nc3ccccc3[nH]2)CC1)N1CCN(c2cccc(Cl)c2)CC1,8% (active)
19,O=C(CSc1nccn1Cc1ccccc1)Nc1ccc2c(c1)OCCO2,71%
20,CCc1nc(-c2cc(S(=O)(=O)N3CCN(c4ccccc4F)CC3)ccc2OC)no1,42% (active)
21,CCC(=O)N1CCc2cc(Br)cc(S(=O)(=O)NCCc3ccc(OC)c(OC)c3)c21,52%
22,COc1ccc(OC)c(CNC(=O)C2CCN(S(=O)(=O)c3cn(C)cn3)CC2)c1,83%
